HepG2 tox – counter-screen for TGF-b inhibitors: cytotoxicity in HepG2 cells | HepG2 CAGA-GFP viability, ATP luminescence, 18 h | Potency, µM (doses to about 46.1 µM), for the others: top-dose activity change, negative = cytotoxicity, actives largely listed as cytotoxic | hit rate 0.76% among 410,000; note: potency is the fitted concentration of half-maximal effect
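CellTiter-Glo luminescence gave cytotoxicity after 18 hours at 37 degrees C. The cells were HepG2 CAGA-GFP in 1% FBS DMEM, stimulated with 500 pg/mL TGF-beta after compound addition. %Activity was normalised to no-cell wells (complete cell-killing) and DMSO (no toxicity), and curves were fitted and classified.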
Giardia killer – kills Giardia lamblia. Giardia lamblia trophozoite viability. hit rate 0.15% among 340,000. activity change, % at 7.66 µM, hits read low; in the data active = activity change below about -80%; inconclusive = between about -30% and that limit;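 note: parasites exposed to compound for two days anaerobically before the ATP read; % is set by controls: 0 for no effect and ±100 for the full control effect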
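Anaerobic 48 hrs incubation at 37 deg C of 100 trophozoites/well with test compounds; ATPLite 1-Step luminescence, 15-30 min RT, reports cellular ATP as viability.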
HT1080 IDH1KD tx – HT-1080 IDH1 knockdown cell toxicity (counter line). HT-1080 IDH1 knockdown viability, ATP luminescence, 48 h. Potency, µM (series often up to 46.1 µM), without a hit: top-dose activity, negative = toxicity, usual class: cytotoxic. hit rate 2% among 360,000. AID 686971;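 note: potency is the fitted concentration of half-maximal effect; 0% = DMSO wells and -100% = cell-free medium wells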
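% activity derives from luminescence (CellTiter-Glo), normalised to DMSO and no-cell wells. HT-1080-IDH1KD cells, 750/well, had 48 h compound exposure at 37 °C.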
IL1B secr inh – inhibitors of inflammasome signaling (IL-1 beta secretion); THP-1 LPS/ATP IL-1B secretion, AlphaLISA, 16 h; stronger effect = lower value; activity change, % at 57.5 µM; hit rate 4.7% among 360,000; AID 743279; in the data active = activity change below about -50%; inconclusive = mostly about -30% to -49%; note: % is set by controls: 0 for no effect and ±100 for the full control effect
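THP-1 cells pretreated 1 hr with compounds (up to 57.5 uM final), then stimulated with LPS (250 ng/mL final) plus ATP (1.25 mM final); secreted IL-1B measured by AlphaLISA after 16 hr, decreased signal indicating inhibition.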
HT1080NT lethal – kills 2HG-producing HT-1080-NT fibrosarcoma cells | HT-1080-NT fibrosarcoma viability, CellTiter-Glo ATP luminescence, 48 h | Potency, µM (top dose mostly 46.1 µM), for inactives: at the top dose activity, negative = less viability, most hits filed as cytotoxic | hit rate 1.6% among 360,000;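 note: NT is the 2HG producing partner of a matched IDH1 knockdown line; potency is the fitted concentration of half-maximal effect; 0% = DMSO-treated cells and -100% = media-only wells without cells; nearly all actives have a fitted effect of over 55% in size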
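750 cells/well, RPMI + 5% FBS; 2 h settle, compound pin-transfer, 48 h at 37 degrees C. CellTiter-Glo 10 min RT, luminescence. Normalized to DMSO and media-only wells.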
TGFb SMAD3 inh – TGF-b pathway inhibition | HepG2 CAGA-GFP TGF-b/SMAD3 reporter, GFP fluorescence, 18 h; TGF-beta stimulated, 500 pg/mL final | Potency, µM (series often up to 46.1 µM), inactives show at the highest dose activity, negative = inhibition, usual class: inhibitors | AID 588855 | hit rate 1.2% among 410,000; note: potency is the fitted concentration of half-maximal effect; % is set by controls: 0 for no effect and ±100 for the full control effect; nearly all actives have a fitted effect of over 65% in size
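Using HEPG2 CAGA-GFP reporter cells at 1000 cells/well, we pinned test compounds, stimulated with recombinant TGF-beta (500 pg/mL final) and measured total well GFP after 18 h.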
Active calls of the source: *; ? = inconclusive; . = no result given. Sampled rows, rich in hits. Any-hit rate of the full collection: about 6.5%. Unless noted, calls come from the whole dose curve; as a rule, active = well fitted curve in the direction sought with a large enough effect; inconclusive = small, poorly fitted or top-dose-only effect, or another doubt; inactive = no such curve, though single readings can be large; an effect the other way counts as inactive or inconclusive.

SMILES	HepG2 tox	Giardia killer	HT1080 IDH1KD tx	IL1B secr inh	HT1080NT lethal	TGFb SMAD3 inh
O=C(Nc1ncccn1)c1ccc([N+](=O)[O-])o1	-47%	-93*	?	-90*	?	?
Cc1ccc(C)c(S(=O)(=O)c2nnn3c2nc(NCc2cccs2)c2sccc23)c1	-32%	.	.	.	.	?
Cc1ccccc1C(=O)NC1CC2CCCC(C1)N2Cc1ccccc1Cl (stereo unspecified)	-2%	.	9%	8	12%	6%
Cc1ccc(-c2csc(N3CCC(NS(=O)(=O)c4ccc5c(c4)OCCO5)CC3)n2)cc1	-22%	-9	-29%	-27	-20%	-14%
COc1cc(C(=S)N2CCOCC2)ccc1OC(=O)c1ccccc1C	-18%	-4	-5%	-7	-17%	-1%
CNC(C)C(=O)NC(C(=O)N1CCCC1C(=O)NC1CCCc2ccccc21)C(C)C (stereo unspecified)	-1%	-7	-6%	6	1%	2%
COc1ccc(-c2cc(-c3ccc4c(c3)NC(=O)CO4)nc3c2COc2ccc(C)cc2-3)cc1	2%	.	.	.	.	5%
Cc1ccc(-n2c(Cc3ccccc3)n[nH]c2=S)c(C)c1	-7%	-1	2%	-67*	-10%	-8%
COc1ccc(OCCn2cc(/C=N/NC(=O)c3ccncc3)c3ccccc32)cc1	-40%	0	8%	0	-1%	?
COCCN(C(=O)c1ccco1)c1nnc(-c2ccc(F)cc2)s1	-27%	45	1%	-9	-4%	3%
COC(=O)c1c(C)[nH]c(C(=O)CSc2ncnc3sc(-c4ccccc4)cc23)c1C	4µM*	35	-4%	26	-3%	-13%
COc1ccccc1CNC(=O)CSc1nc(C)cs1	7%	14	2%	0	7%	8%
CCC(C)(C)c1ccc(Oc2cccc(C(=O)O)c2)cc1	0%	-10	9%	22	5%	-1%
O=C(NN=Cc1ccc2c(c1)OCO2)NN=Cc1ccc2c(c1)OCO2	-28%	0	-30%	-89*	-23%	4%
COc1ccc(-c2csc(NC(=S)NC(=O)/C=C/c3ccco3)n2)cc1Br	0%	?	2.6µM*	.	3.7µM*	-18%
COc1ccc(NC(=O)C(=O)NCC2CCCN2S(=O)(=O)c2ccc(C)cc2)cc1 (stereo unspecified)	-12%	15	0.052µM*	58	0.21µM*	?
O=C(Nc1ccc(Oc2c(F)c(F)c(F)c(F)c2F)cc1)OC1CCN2Cc3ccccc3N=C12 (stereo unspecified)	10µM*	-18	?	-95*	?	10µM*
Cc1c(C#N)c(O)n(CCO)c(=O)c1N=Nc1ccc2c(c1)COC2=O	-7%	5	0%	-57*	-5%	1%
COc1ccc(CNCc2cc3c(C(C)(C)C)nn(-c4ccccc4)c3[nH]c2=O)cc1	-67%	26	?	10	?	-38%
COc1ccc2sc(N(CCCN(C)C)C(=O)c3ccc(S(=O)(=O)N4CCCC4)cc3)nc2c1	-11%	-2	-5%	?	-4%	19%
OC(c1ccccc1)c1nc2ccccc2s1 (stereo unspecified)	11%	17	-2%	4	-4%	-2%
Cc1ccc2c(c1)c(C)c(C)n2CC(O)CN1CCCCC1C (stereo unspecified)	-19%	0	-20%	.	-25%	0%
Cc1ccc(-c2ccc(/C=C/C(=O)c3ccccc3)o2)cc1	0%	-2	2%	-79*	-5%	15%
COC(=O)[C@@]12C[C@@H](CC(=O)NCc3ccccc3)C(=O)N(Cc3cccc4ccccc34)C1=CCC(C)(C)C2	.	.	?	-83*	?	.
CCOC(=O)[C@H]1[C@H]2COc3ccc(Br)cc3[C@H]2N2C(=O)CN(CCc3c[nH]c4ccccc34)C(=O)[C@@]12C	0%	9	-1%	-18	-1%	?
SMILES	HepG2 tox	Giardia killer	HT1080 IDH1KD tx	IL1B secr inh	HT1080NT lethal	TGFb SMAD3 inh
Cc1cc(C)c2nc(NCCCNC(=S)NCCCN(C)C)c(C#N)cc2c1	-132%	3	?	-21	?	?
N=c1sccn1CC(=O)Nc1ccccc1Sc1ccccc1	4%	34	-20%	-55*	-7%	-5%
CN(C)c1ccc(C(=O)C(O)c2ccccc2Cl)cc1 (stereo unspecified)	-4%	0	-13%	?	-8%	-1%
Cc1ccc(N2CCN(S(=O)(=O)c3cccc4ccccc34)CC2)cc1Cl	-53%	.	.	.	.	?
COc1ccc(-c2nc(CN3CCN(c4cc(C)nc(C)c4)CC3)c(C)o2)c2ccccc12	-92%	10	15µM*	-105*	13µM*	?
Cc1cc(=O)n2c3ccccc3n(CC(O)CN3CCCC3)c2c1C#N (stereo unspecified)	-1%	8	?	-65*	?	-10%
C=CCN(C(=O)CSc1nc2c(sc3ccccc32)c(=O)n1CCN(CC)CC)c1ccccc1	-21%	-3	?	-80*	?	18µM*
C=CCOc1ccc(CN(C)CC(O)COc2cccc3ccccc23)cc1 (stereo unspecified)	13µM*	59	?	-59*	?	18µM*
Cc1ccc(NC2=C(NC(=O)c3ccccc3)C(=O)c3ccccc3C2=O)cc1Cl	16µM*	5	-16%	?	-18%	11µM*
Cc1cc(C)n(CCC(=O)N/N=C/c2ccc(Br)c([N+](=O)[O-])c2)n1	-12%	-23	-26%	-93*	?	-21%
O=C(CCNC(=O)c1ccco1)NCCN1C(=O)S/C(=C\c2ccc(F)cc2)C1=O	-22%	7	-7%	-28	-2%	9%
O=C(Nc1cccc(Cl)c1)Nc1ccc(Br)cc1F	-50%	12	-28%	-59*	-20%	?
CCCCCCCCN1C(=O)[C@H](CC(=O)NCc2ccccc2)C[C@@]2(C(=O)OCC)CCCC=C12	.	.	?	-72*	?	.
COC(=O)c1cc(=O)c2cccc(OC)c2[nH]1	-4%	-8	17%	15	-11%	-18%
COc1ccc(N(C(=O)c2snc(C(N)=O)c2N)C(C(=O)NC2CCCC2)c2ccco2)cc1 (stereo unspecified)	0%	22	-9%	-15	-4%	13%
CCC(C)(C)c1ccc(Oc2ccc(N)cc2)cc1	-23%	13	?	-12	16µM*	?
CCSc1nnc(CNC(=O)C23CC4CC(CC(C4)C2)C3)n1C1CCCCC1	-28%	22	2%	7	16%	-18%
COc1ccc(CNC(=O)c2cccc3c(-c4ccc(F)c(F)c4)coc23)cc1OC	-22%	.	16µM*	-10	?	-25%
Cc1ccc(NC(=O)COC(=O)C2(CC(=O)NC(C)(C)C)CCCC2)cc1C	-29%	-3	-14%	-92*	-13%	4%
CCOC(=O)COc1ccc(/C=C/[N+](=O)[O-])c(OCC(=O)OCC)c1	-64%	9	5.6µM*	-97*	7.9µM*	?
